# In PubChem BioAssay (NCI):
# Where “and” joins values, the source holds several entries; their conditions need not be identical. Identical values can stand only once. Compounds without any hit were thinned out: in the full panel of roughly 83,000, 20% have a hit.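 Treatment: one concentration, 48 hours, 96-well format. Scoring: percent growth, with anything below 10 considered active.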 Calls of active or inactive are those of the source.
# How the values were obtained:
# Assay in all cases: NCI-60 one-dose screen, 48 h (100 = growth as untreated, 0 = no growth, -100 = all killed)
# SR leukemia = conditions: 10 µM unless noted
# RPMI-8226 leukemia = tested on: RPMI-8226 leukemia
# OVCAR-8 ovarian = tested on: OVCAR-8 ovarian
# OVCAR-5 ovarian = tested on: OVCAR-5 ovarian
# OVCAR-4 ovarian = tested on: OVCAR-4 ovarian
# SK-OV-3 ovarian = tested on: SK-OV-3 ovarian
# IGROV1 ovarian = tested on: IGROV1 ovarian
# OVCAR-3 ovarian = tested on: OVCAR-3 ovarian
# HS 578T breast = conditions: 10 µM unless noted
# NCI/ADR-RES ovarian = tested on: NCI/ADR-RES ovarian
# T-47D breast = tested on: T-47D breast
# BT-549 breast = tested on: BT-549 breast
# MDA-MB-435 melanoma = conditions: 10 µM unless noted
# SW-620 colon = tested on: SW-620 colon
# MCF7 breast = tested on: MCF7 breast
# HCT-116 colon = conditions: 10 µM unless noted
# HCC-2998 colon = tested on: HCC-2998 colon
# KM12 colon = tested on: KM12 colon
smiles,measurement,setting,value
COc1cc(NS(C)(=O)=O)ccc1Nc1c2ccccc2nc2ccccc12,growth,SR leukemia,19.4% [2.5 µM] (inactive)
same,growth,RPMI-8226 leukemia; 10 µM unless noted,11.3% [2.5 µM] (inactive)
same,growth,OVCAR-8 ovarian; 10 µM unless noted,28.8% (inactive) and 23.2% (inactive) and 27.8% (inactive)
same,growth,OVCAR-5 ovarian; 10 µM unless noted,46.8% [2.5 µM] (inactive)
same,growth,OVCAR-4 ovarian; 10 µM unless noted,87.8% [2.5 µM] (inactive)
same,growth,SK-OV-3 ovarian; 10 µM unless noted,32.5% [2.5 µM] (inactive)
same,growth,IGROV1 ovarian; 10 µM unless noted,48.6% [2.5 µM] (inactive)
same,growth,OVCAR-3 ovarian; 10 µM unless noted,58.7% [2.5 µM] (inactive)
same,growth,HS 578T breast,-6.75% [2.5 µM] (active)
same,growth,NCI/ADR-RES ovarian; 10 µM unless noted,70.2% [2.5 µM] (inactive)
same,growth,T-47D breast; 10 µM unless noted,23.1% [2.5 µM] (inactive)
same,growth,BT-549 breast; 10 µM unless noted,20.2% [2.5 µM] (inactive)
same,growth,MDA-MB-435 melanoma,64.1% [2.5 µM] (inactive)
same,growth,SW-620 colon; 10 µM unless noted,41.5% [2.5 µM] (inactive)
same,growth,MCF7 breast; 2.5 µM,32.5% (inactive)
same,growth,MCF7 breast; 10 µM,22.5% (inactive) [middle of 4 runs]
same,growth,MCF7 breast; 250 µM,-69.8% (active) and -100% (active)
same,growth,HCT-116 colon,31% [2.5 µM] (inactive)
same,growth,HCC-2998 colon; 10 µM unless noted,-44.3% [2.5 µM] (active)
CC(=O)Nc1cccc2cc(O)ccc12,growth,SR leukemia,108% (inactive) and 107% (inactive) and 99.6% (inactive)
same,growth,RPMI-8226 leukemia; 10 µM unless noted,120% (inactive) and 112% (inactive) and 106% (inactive)
same,growth,OVCAR-8 ovarian; 10 µM unless noted,106% (inactive) and 100% (inactive) and 94.3% (inactive)
same,growth,OVCAR-5 ovarian; 10 µM unless noted,94.7% (inactive) and 93.2% (inactive) and 113% (inactive)
same,growth,OVCAR-4 ovarian; 10 µM unless noted,119% (inactive) and 109% (inactive) and 98.8% (inactive)
same,growth,SK-OV-3 ovarian; 10 µM unless noted,111% (inactive) and 115% (inactive) and 99.8% (inactive)
same,growth,IGROV1 ovarian; 10 µM unless noted,97.2% (inactive) and 123% (inactive)
same,growth,OVCAR-3 ovarian; 10 µM unless noted,111% (inactive) and 105% (inactive) and 108% (inactive)
same,growth,HS 578T breast,132% (inactive) and 101% (inactive) and 98.5% (inactive)
same,growth,NCI/ADR-RES ovarian; 10 µM unless noted,104% (inactive) and 113% (inactive) and 110% (inactive)
same,growth,T-47D breast; 10 µM unless noted,97% (inactive) and 103% (inactive)
same,growth,BT-549 breast; 10 µM unless noted,118% (inactive) and 145% (inactive) and 94.5% (inactive)
same,growth,MDA-MB-435 melanoma,107% (inactive) and 117% (inactive) and 103% (inactive)
same,growth,SW-620 colon; 10 µM unless noted,104% (inactive) and 92% (inactive) and 98.7% (inactive)
same,growth,MCF7 breast; 10 µM,99.3% (inactive) and 99.8% (inactive) and 91.6% (inactive)
same,growth,HCT-116 colon,85.9% (inactive) and 103% (inactive) and 91.2% (inactive)
same,growth,HCC-2998 colon; 10 µM unless noted,115% (inactive) and 108% (inactive) and 95% (inactive)
same,growth,KM12 colon; 10 µM unless noted,110% (inactive) and 90.7% (inactive) and 103% (inactive)
N#CSCc1ccc(Cl)c(CSC#N)c1,growth,SR leukemia,8.52% (active)
same,growth,RPMI-8226 leukemia; 10 µM unless noted,23.9% (inactive)
same,growth,OVCAR-8 ovarian; 10 µM unless noted,61.9% (inactive)
same,growth,OVCAR-5 ovarian; 10 µM unless noted,68.7% (inactive)
same,growth,OVCAR-4 ovarian; 10 µM unless noted,48.7% (inactive)
same,growth,SK-OV-3 ovarian; 10 µM unless noted,90.1% (inactive)
same,growth,IGROV1 ovarian; 10 µM unless noted,59.4% (inactive)
same,growth,OVCAR-3 ovarian; 10 µM unless noted,46.3% (inactive)
same,growth,HS 578T breast,49% (inactive)
same,growth,NCI/ADR-RES ovarian; 10 µM unless noted,45.5% (inactive)
same,growth,T-47D breast; 10 µM unless noted,57.5% (inactive)
same,growth,BT-549 breast; 10 µM unless noted,14.1% (inactive)
same,growth,MDA-MB-435 melanoma,3.85% (active)
same,growth,SW-620 colon; 10 µM unless noted,20.4% (inactive)
same,growth,MCF7 breast; 10 µM,16.1% (inactive)
same,growth,HCC-2998 colon; 10 µM unless noted,51.5% (inactive)
CCCCCCCCCCCCCCCCOP(=O)([O-])OCC[N+](C)(C)C,growth,SR leukemia,15% (inactive)
same,growth,RPMI-8226 leukemia; 10 µM unless noted,7.31% (active)
same,growth,OVCAR-8 ovarian; 10 µM unless noted,59.6% (inactive)
same,growth,OVCAR-5 ovarian; 10 µM unless noted,53.2% (inactive)
same,growth,OVCAR-4 ovarian; 10 µM unless noted,78.3% (inactive)
same,growth,SK-OV-3 ovarian; 10 µM unless noted,37.9% (inactive)
same,growth,IGROV1 ovarian; 10 µM unless noted,21.3% (inactive)
same,growth,OVCAR-3 ovarian; 10 µM unless noted,33.4% (inactive)
same,growth,HS 578T breast,33.7% (inactive)
same,growth,NCI/ADR-RES ovarian; 10 µM unless noted,90% (inactive)
same,growth,T-47D breast; 10 µM unless noted,73% (inactive)
same,growth,BT-549 breast; 10 µM unless noted,45% (inactive)
same,growth,MDA-MB-435 melanoma,68.3% (inactive)
same,growth,SW-620 colon; 10 µM unless noted,50.9% (inactive)
same,growth,MCF7 breast; 10 µM,68.5% (inactive)
same,growth,HCT-116 colon,24.6% (inactive)
same,growth,HCC-2998 colon; 10 µM unless noted,17.7% (inactive)
same,growth,KM12 colon; 10 µM unless noted,-90.4% (active)
O=C(Nc1c(Cl)cccc1Cl)Oc1cccc2cccnc12,growth,SR leukemia,5.64% [100 µM] (active)
same,growth,RPMI-8226 leukemia; 10 µM,45.7% (inactive)
same,growth,RPMI-8226 leukemia; 100 µM,2.58% (active)
same,growth,OVCAR-8 ovarian; 10 µM,27% (inactive)
same,growth,OVCAR-8 ovarian; 100 µM,10.2% (inactive)
same,growth,OVCAR-5 ovarian; 10 µM,103% (inactive)
same,growth,OVCAR-5 ovarian; 100 µM,34.1% (inactive)
same,growth,OVCAR-4 ovarian; 10 µM,15.9% (inactive)
same,growth,OVCAR-4 ovarian; 100 µM,14.5% (inactive)
same,growth,SK-OV-3 ovarian; 10 µM,65.4% (inactive)
same,growth,SK-OV-3 ovarian; 100 µM,18% (inactive)
same,growth,IGROV1 ovarian; 10 µM,27% (inactive)
same,growth,IGROV1 ovarian; 100 µM,14.4% (inactive)
same,growth,OVCAR-3 ovarian; 10 µM,14% (inactive)
same,growth,OVCAR-3 ovarian; 100 µM,4.16% (active)
same,growth,NCI/ADR-RES ovarian; 10 µM,13.5% (inactive)
same,growth,NCI/ADR-RES ovarian; 100 µM,3.5% (active)
same,growth,T-47D breast; 10 µM,30.2% (inactive)
same,growth,T-47D breast; 100 µM,7.28% (active)
same,growth,BT-549 breast; 10 µM,78.5% (inactive)
same,growth,BT-549 breast; 100 µM,23.5% (inactive)
same,growth,SW-620 colon; 10 µM,26.8% (inactive)
same,growth,SW-620 colon; 100 µM,23.5% (inactive)
same,growth,MCF7 breast; 10 µM,3.58% (active)
same,growth,MCF7 breast; 100 µM,-1.84% (active)
same,growth,HCC-2998 colon; 10 µM,93.4% (inactive)
same,growth,HCC-2998 colon; 100 µM,42.2% (inactive)
same,growth,KM12 colon; 10 µM,47% (inactive)
same,growth,KM12 colon; 100 µM,5.56% (active)
COC(=O)Nc1nc2ccc(C(=O)c3ccccc3)cc2[nH]1,growth,SR leukemia,19.8% (inactive) and 2.51% (active)
same,growth,RPMI-8226 leukemia; 10 µM unless noted,45.5% (inactive) and -31.7% (active)
same,growth,OVCAR-8 ovarian; 10 µM unless noted,22% (inactive) and 20.6% (inactive) and 22.1% (inactive)
same,growth,OVCAR-5 ovarian; 10 µM unless noted,20.7% (inactive) and 47.1% (inactive)
same,growth,OVCAR-4 ovarian; 10 µM unless noted,52.6% (inactive) and 72.1% (inactive) and 39.6% (inactive)
same,growth,SK-OV-3 ovarian; 10 µM unless noted,22.8% (inactive) and 28.9% (inactive) and 32.6% (inactive)
same,growth,IGROV1 ovarian; 10 µM unless noted,43.2% (inactive) and 13.7% (inactive) and -39.8% (active)
same,growth,OVCAR-3 ovarian; 10 µM unless noted,-50.1% (active) and -60.4% (active) and -59.4% (active)
same,growth,HS 578T breast,35.5% (inactive) and 15.8% (inactive) and 21.6% (inactive)
same,growth,NCI/ADR-RES ovarian; 10 µM unless noted,-28.8% (active) and 4.68% (active) and -3.41% (active)
same,growth,T-47D breast; 10 µM unless noted,36.8% (inactive) and 82.6% (inactive) and 77.2% (inactive)
same,growth,BT-549 breast; 10 µM unless noted,63.9% (inactive) and 63% (inactive) and 51.4% (inactive)
same,growth,MDA-MB-435 melanoma,-59.5% (active) and -46.6% (active) and -73% (active)
same,growth,SW-620 colon; 10 µM unless noted,24.2% (inactive) and 25% (inactive) and 19.4% (inactive)
same,growth,MCF7 breast; 10 µM,21.4% (inactive) and 18.4% (inactive) and 8.91% (active)
same,growth,HCT-116 colon,19.9% (inactive) and 9.73% (active) and 13.3% (inactive)
same,growth,HCC-2998 colon; 10 µM unless noted,57.3% (inactive) and 2.48% (active) and 23.8% (inactive)
same,growth,KM12 colon; 10 µM unless noted,11.2% (inactive) and -7.2% (active) and 3.76% (active)
